From PubChem BioAssay
A number with no mark means an inactive call.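 Rule for the calls: active = viability loss from added drug above about 55%, and viability with drug at most 40%, in both replicates (limit read from the data, passing the limit was not always enough); inconclusive = both conditions met in only one replicate; inactive = neither replicate meets both conditions.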

experiment: reversal of MRP1-mediated doxorubicin resistance, pilot screen, H69AR cells, doxorubicin co-treatment (AID 601); details: H69AR cells + 2 uM doxorubicin, CellTiter-Glo, 72 h; at 10 µM; stronger effect = higher value

SMILES	differential viability (reversal)
CCN(CC)S(=O)(=O)c1ccc2oc(C(=O)O)c(C)c2c1	10.4%
COCCN1CN(S(=O)(=O)c2ccccc2)c2nc3ccccc3nc21	-2.97%
COc1ccc(S(=O)(=O)NCc2ccc(C(=O)O)cc2)cc1	-10.6%
Cc1ccc2c(c1)sc1ncc(NC(=O)c3ccccc3)c(=O)n12	3.43%
CCOC(=O)N1CCC(N2C(=O)c3ccccc3C2Nc2cccnc2)CC1 (stereo not given)	0.11%
CCCCOC(=O)CSc1nc2c(cc1C#N)C(=O)CC(C)(C)C2	-10.6%
CN(C)c1cccc(NC(=O)CCc2ccccc2)c1	-7.99%
CCc1nc(N[C@@H](Cc2c[nH]c3ccccc23)C(=O)O)c2oc3ccccc3c2n1	-14.6%
O=C(CSc1nnc(C2COc3ccccc3O2)o1)N1CCCc2ccccc21 (stereo not given)	-3.22%
COc1ccc(CCNc2oc(-c3ccccc3OC)nc2C#N)cc1	0.34%
CCCn1c(SCC(=O)NC(C)(C)C)nnc1C(C)C	3.9%
COc1cc(N=c2ssnc2Cl)cc(OC)c1	-1.38%
COCCn1c(=O)[nH]c2cc(C(=O)N3CCN(Cc4ccc5c(c4)OCO5)CC3)ccc2c1=O	-1.86%
CCCCCC1CC(CC#CCN2CCOCC2)C(=O)O1 (stereo not given)	1.16%
CC(NC(=O)c1ccco1)c1ccc2c(c1)OCCO2 (stereo not given)	9.19%
Cn1c(=O)[nH]c(=O)c2c1nc(N1CCCCCC1)n2CCCSc1nc2ccccc2o1	37%
O=S(=O)(c1ccc(S(=O)(=O)N(Cc2ccco2)Cc2ccccc2Cl)cc1)N1CCCC1	12.4%
CCOC(=O)c1[nH]c(C)c(C(=O)Nc2ccccc2F)c1C	-51%
C=CCN(CC=C)C(=O)CN1C(=O)c2ccccc2C1=O	0.065%
COc1ccccc1C(=O)NC(C)C(c1cccs1)N1CCN(C)CC1 (stereo not given)	-0.4%

SMILES	differential viability (reversal)
O=C(CSc1nnnn1C1CCCC1)N1CCN(C(=O)c2ccco2)CC1	1.94%
Cc1ccccc1-c1nc(CS(=O)(=O)CC(=O)N(C)C2CCCCC2)c(C)o1	0.46%
O=S(=O)(c1ccc(OCC(O)CN2CCN(c3ccccc3)CC2)cc1)N1CCOCC1 (stereo not given)	5.24%
O=C(C1CCCO1)N1CCN(C(c2ccccc2)c2ccccc2)CC1 (stereo not given)	6.47%
CCn1nnnc1SCC(=O)N1CCOCC1	11.3%
CC(NC(=O)c1ccc2c(c1)OCO2)C(c1cccs1)N1CCOCC1 (stereo not given)	13.5%
CCC12CN3CC(CC)(CN(C1)C3c1ccc(OC(C)C)cc1)C2=O (stereo not given)	10.7%
O=C1CCC(c2ccccc2)N1C(=O)c1cccnc1 (stereo not given)	8.63%
CCOC(=O)CSc1nnc(CNC(=O)c2cccs2)n1-c1cc(OC)ccc1OC	11.1%
Cn1c(=O)c2c(nc(NCc3ccco3)n2C/C=C/c2ccccc2)n(C)c1=O	5.26%
O=C(CS(=O)(=O)c1cn(Cc2ccc(Cl)cc2)c2ccccc12)N1CCOCC1	8.43%
CCN(C(=O)CN1CCN(c2ccccc2OC)CC1)c1c(N)n(Cc2ccccc2)c(=O)[nH]c1=O	9.64%
CCn1c(CNc2ccc(C)cc2)nnc1SCC(=O)NCc1ccccc1	-0.975%
CCOC(=O)N1CCC(NC(=O)C2CCCN2C(=O)OCc2ccccc2)CC1 (stereo not given)	-2.27%
Cc1ccc(-c2nnc(-c3ccc(Br)cc3)o2)o1	1.58%
CN(C)S(=O)(=O)c1ccc(C(=O)N2CCCC2c2nc3ccccc3s2)cc1 (stereo not given)	1.97%
CC(=O)c1c(OCC(=O)O)ccc2c(C)cc(=O)oc12	3.1%
Cc1ccc2cc(C(c3nnnn3CC3CCCO3)N3CCc4ccccc4C3)c(=O)[nH]c2c1 (stereo not given)	-2.15%
O=C(c1ccccc1)N1CCN(CC2CC=CCC2)CC1 (stereo not given)	2.54%
Cc1ccccc1-c1nc(CS(=O)(=O)CC(=O)NCc2ccccc2)c(C)o1	6.09%
